Bioassay records (PubChem BioAssay)
Only some compounds are listed: those with a hit (about 4.4% of all), similar ones and a draw of the others.
TIM10 inh – TIM10 yeast growth inhibition | 330,000 tested, 1.4% active | AID 463195 | S. cerevisiae TIM10 strain growth, BacTiter-Glo luminescence, 24 h | inhibition, % at 10 µM;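 active means inhibition of 40% or more at the single tested concentration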;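 further: wild-type TIM10 isogenic control strain grown at permissive 25 °C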
tim23-1 inh – tim23-1 yeast growth inhibition; S. cerevisiae tim23-1 growth, BacTiter-Glo luminescence, 24 h; inhibition, % at 20 µM; 330,000 tested, 1.3% active;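 active means growth inhibition of the mutant yeast at or above 50%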;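 further: temperature-sensitive mutant grown at 25 °C; plate controls were DMSO-treated mutant yeast for no effect and medium wells lacking yeast for full effect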
tim10-1 inh – growth inhibitors of tim10-1 mutant yeast. S. cerevisiae tim10-1 ts strain growth, BacTiter-Glo, 24 h. inhibition, % at 20 µM. 330,000 tested, 2.2% active;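 active means inhibition of at least 40%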;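 further: mutant grown at 25 °C; 0% = DMSO wells with yeast and 100% = wells holding no yeast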
SKKanGAS inh – blocks kanamycin growth of S. pyogenes SKKanGAS strain. BacTiter-Glo, 6 h. inhibition, % at 7.5 µM. 300,000 tested, 1.3% active. AID 1662;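 active means mean replicate score, as percent of positive control median, at least 50; inconclusive means mean below 50 but one replicate at or above 50; inactive means mean and every replicate below 50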;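 further: strain carries kanamycin resistance gene driven by streptokinase promoter and grows in 40 µg/ml kanamycin; loss of luminescence reflects streptokinase promoter inhibition or plain growth inhibition; 0% = median of DMSO wells and 100% = positive control at its reference dose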
PfHsp90 yeast 2 – inhibits growth of yeast expressing Plasmodium falciparum Hsp90. 310,000 tested, 0.32% active. S. cerevisiae expressing PfHsp90, BacTiter-Glo ATP, 48 h; yeast lacking PDR1 and PDR3 efflux regulators. inhibition, % at 9.4 µM;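 active means every replicate shows inhibition above about 80%, whatever the replicate mean, limit read from the data; inconclusive means mean inhibition reaches the set limit but some replicate falls short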;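 further: 0% = DMSO neutral controls and 100% = 20 µM radicicol positive controls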
Numbers without * were called inactive; ? = inconclusive; / = no result shown.

SMILES	TIM10 inh	tim23-1 inh	tim10-1 inh	SKKanGAS inh	PfHsp90 yeast 2
Cc1ccc(/C=C2/Sc3ccc(C(=O)N4CCN(C)CC4)cc3NC2=O)cc1	14	28	25	54*	20
N#CCCn1cc(C(=O)Nc2ccc([N+](=O)[O-])cc2)c(-c2cccs2)n1	10	34	33	-3	-4
O=C(NC(=S)NNC(=O)c1ccccc1O)c1ccco1	/	/	/	65*	23
Cc1c(C(=O)NNC(=S)NCc2ccc(Cl)cc2)oc2ccccc12	-1	8	23	82*	-56
NC(=O)C1CCCN(CC(=O)Nc2cc(S(=O)(=O)N3CCOCC3)ccc2N2CCCC2)C1 (centres undefined)	-6	7	3	/	-8
COc1cccc(-c2coc3c(C)c4oc(=O)c(CCC(=O)O)c(C)c4cc23)c1	14	12	0	51*	-35
Fc1ccc2nc(Nc3nc4cc5c(cc4s3)OCO5)sc2c1	25	13	5	60*	-4
COc1ccc(/C=C/C(=O)NC(=S)NNC(=O)c2ccco2)cc1OC	-14	-37	-4	84*	-13
Cc1cccc(NC(=O)c2sc(Cl)nc2-c2ccccc2)c1	7	31	25	67*	-14
CCC(Oc1ccccc1)C(=O)NC1C(=O)N2C1SC(C)(C)C2C(=O)O (centres undefined)	10	11	13	111*	-15
CCOC(=O)c1nnc(-c2cccs2)nc1Oc1ccc(Cl)cc1	19	49	27	2	-2
O=S(=O)(Nc1nc2ccccc2nc1Nc1cccc(S(=O)(=O)N2CCCCC2)c1)c1ccccc1	14	24	12	64*	-28
O=C(Nc1ccc(Oc2c(F)c(F)c(F)c(F)c2F)cc1)OC1CCN2Cc3ccccc3N=C12 (centres undefined)	16	18	29	0	7
Cc1cc2c(=O)n(Cc3ccco3)c(SCC(=O)N3CCCc4ccccc43)nc2s1	25	42	31	58*	3
Cc1ccc(-n2ncc3c2CCCC3NC(=O)c2ccccc2N2CCOCC2)cc1C (centres undefined)	-14	14	37	-2	114*
O=C(Nc1cc(C(F)(F)F)ccc1N1CCOCC1)C1CCCO1 (centres undefined)	0	1	-3	/	-11
O=C(Nc1ccon1)Nc1ccc(Cl)cc1Cl	30	28	33	18	-4
Cc1ccc(S(=O)(=O)Nc2ccc3ccccc3c2[N+](=O)[O-])cc1	/	/	/	/	115*
Cc1nn(-c2ccccc2)c(Cl)c1/C=C1\SC(=S)N(CCCCCC(=O)O)C1=O	-8	34	14	80*	-3
Cc1nc(N2CCC(C)CC2)c2c(C)c(C(=O)Nc3cccc(C(F)(F)F)c3)sc2n1	27	16	34	21	41
CCCn1c(=O)c(C(=O)N/N=C/c2ccc(F)cc2)c(O)c2ccccc21	-29	-10	-26	103*	42
O=C(CSC(=S)N1CCOCC1)Nc1nc(-c2ccccc2)c(-c2ccccc2)o1	-1	11	12	41	/
CCC(=O)NC(/C=C/c1ccccc1)c1cc([N+](=O)[O-])c2cccnc2c1O (centres undefined)	28	-4	15	41	/
O=C(CN1c2ccccc2Sc2ccccc21)NNC(=O)Nc1ccc(Cl)c(Cl)c1	13	-3	12	57*	-18
COc1ccccc1CNC(=O)c1cc(-c2ccccc2C)n(CC2CC(c3cccc([N+](=O)[O-])c3)=NO2)n1 (centres undefined)	-1	-8	13	/	9
SMILES	TIM10 inh	tim23-1 inh	tim10-1 inh	SKKanGAS inh	PfHsp90 yeast 2
CN(CCO)c1ccc(C=NNc2ccc([N+](=O)[O-])cc2S(=O)(=O)Nc2ccccc2C(=O)O)cc1	7	16	29	/	/
Nc1nonc1-c1nc2ccccc2n1CC(=O)N/N=C/c1ccc(-c2cccc(C(=O)O)c2)o1	9	-6	-11	68*	17
CCCCn1c(SCC(=O)NCc2ccc3c(c2)OCO3)nnc1C(CC)N(C)C (centres undefined)	-9	-3	-8	/	-24
CC1CCc2c(N3CCC(O)CC3)c(F)cc3c(=O)c(C(=O)O)cn1c23 (centres undefined)	12	18	7	/	-1
Oc1ccc(Br)cc1CNc1ccccn1	-31	27	-7	-3	-14
CC(=O)N1c2ccc(S(=O)(=O)N3CCC(C(=O)Nc4cc(C)ccn4)CC3)cc2CC1C (centres undefined)	6	-4	-10	52*	29
COc1ccc(CCNC(=O)/C=C/c2ccco2)cc1	-9	-11	-19	1	-6
CC(=O)Nc1cccc(NS(=O)(=O)c2cc3c4c(c2)CCN4C(=O)CC3)c1	-9	3	-3	0	35
N#Cc1nc(-c2ccc(OCc3ccccc3Cl)cc2)oc1NCCCn1ccnc1	8	35	26	74*	/
CCc1c(C2(O)CCCCC2)[nH]c2c(C(=O)OC)cc(Cl)cc12	/	/	/	100*	-15
CC1(c2nnc(Cc3ccccc3)o2)CC(c2ccccc2[N+](=O)[O-])=NO1 (centres undefined)	-13	9	0	0	108*
CCOC(=O)c1c(N)sc(C(O)(C(F)(F)F)C(F)(F)F)c1-c1ccc(Cl)cc1	19	37	20	76*	64
CN(C(=O)CSc1nnc(Cc2cccs2)n1C1CC1)C1CCS(=O)(=O)C1 (centres undefined)	12	7	10	/	2
CCOC(=O)c1sc(N2C(=O)C(O)=C(C(=O)c3ccc(C)o3)C2c2cccc([N+](=O)[O-])c2)nc1C (centres undefined)	/	/	/	61*	28
Cc1nn(-c2ccccc2)c(C)c1C(=O)OC(C)C(=O)NC1CCCCC1 (centres undefined)	9	25	14	/	/
C/C=C1\NC(=O)[C@H](C)NC(=O)[C@@H](NC(=O)[C@@H](Cc2ccc(O)cc2)NC(=O)[C@@H](NC(=O)/C(C)=C/C)C(C)C)[C@@H](C)OC(=O)[C@H](CCCCc2ccc(O)cc2)NC(=O)[C@@H](CCC(=O)O)NC1=O	1	14	1	/	-7
COc1cc(OC)c(OC)cc1CCC(C)NCCC(c1ccccc1)c1ccccc1 (centres undefined)	-2	15	31	8	1
S=c1[nH]nc(-c2cc3c(s2)-c2ccccc2CC3)o1	6	34	23	73*	-91
CC1=CC(=O)C(C(C)C)=C/C1=N/OS(=O)(=O)c1ccccc1	25	49	-140	11	110*
Clc1ccccc1Nc1nc(-c2cccnc2)cs1	-22	36	-36	3	-30
Cc1sc2nc(-c3ccccn3)[nH]c(=O)c2c1-c1ccccc1	7	11	3	80*	-22
Oc1ccc(-c2n[nH]c(=S)n2Cc2ccccc2)cc1	4	11	20	-2	0
CCOC(=O)C1=NN(C(=O)c2ccc(OC)cc2)C(O)(c2ccc(Cl)cc2)C1 (centres undefined)	20	39	28	53*	6
CCOC(=O)c1cnn(-c2nc(-c3ccccc3F)cs2)c1C(F)(F)F	-1	16	6	52*	/
CC1C/C(=N/Nc2nc3ccccc3[nH]2)CC(C)(C)C1 (centres undefined)	27	6	38	60*	-9
O=C(OCC(=O)N(C1CCCCC1)C1CCCCC1)c1cnccn1	35	-5	19	8	-23
O=C1C(=C(I)I)c2ccccc2-c2ccccc21	/	/	/	/	106*
CCN(CC(=O)NC(C)(C)C)C(=O)COc1c(Cl)cc(Cl)c2ccc(C)nc12	19	30	22	87*	-33
